# Source: ChEMBL document CHEMBL4513216, “Probing the Open Global Health Chemical Diversity Library for Multistage-Active Starting Points for Next-Generation Antimalarials” (ACS Infect Dis, 2020)
# In all, about 69,000 compounds went through this assay and about 8,600 (12%) showed an effect of 50% or more. Many of the other results were omitted from the sample, so strong results are more common in it than they were.
# System: Plasmodium berghei
# Assay: Screen against P. berghei liver stage (PbLuc), transformed with Luciferase, at 10uM
# Assay type: functional, HepG2
# Conditions: tested at 10 uM
row,SMILES,INHIBITION [%]
1,COCCC(=O)N1CCCC1c1nc(O)cc(-c2ccccn2)n1 (stereo not drawn),35.2
2,CO[C@H]1CNC[C@@H]1NC(=O)CCc1nc(-c2ccccc2)no1,0.426
3,CCN1CCN(C)C(=O)C12CCN(Cc1ccsc1)CC2,-9.74
4,CCn1c(NCc2cccnc2)nc2c(C)nn(C)c2c1=O,-9.73
5,CN(C)CCN1CC2(CCC1=O)CCN(C(=O)c1ccn(C)n1)CC2,35.1
6,CCS(=O)(=O)c1ccc2c(c1)OCCCO2,55.9
7,Cc1nc(C2CCCN(C(=O)c3ccnc(N(C)C)c3)C2)no1 (stereo not drawn),-27
8,O=C(c1ccncc1)N1CCc2ncnc(C3CCOC3)c2CC1 (stereo not drawn),49.7
9,CC(C)N1CCO[C@@H]2CN(S(=O)(=O)c3cccs3)CC[C@@H]2C1,42.4
10,COc1ccc(Oc2cncc(C3CCCN3C(C)=O)n2)cc1 (stereo not drawn),-3.98
11,Cc1ccc(C(=O)N2CCC3(CC2)COC(COc2ccccn2)C3)o1 (stereo not drawn),-9.1
12,Cc1ncsc1C(=O)NC1CCN(Cc2ccc(C(N)=O)cc2)CC1,-12.2
13,CN1CCCC1c1cncc(C(=O)NCC2CC2)n1 (stereo not drawn),-80
14,Cc1cc(C)n(C2CCCN(C(=O)c3cc(C4CC4)on3)C2)n1 (stereo not drawn),14.4
15,CCc1nnc2ccc(N3CCN(S(=O)(=O)c4ccc(Cl)s4)CC3)nn12,32.3
16,CNC(=O)c1ccc(C2CN(c3cc(C)nc(N)n3)CCO2)nc1 (stereo not drawn),25.855
17,Cc1cc(N2CCC(NC(C)Cc3ccsc3)CC2)nc(C)n1 (stereo not drawn),27.9
18,CN(C)c1ccc2c(c1)CN(C(=O)c1ccco1)C2c1cnco1 (stereo not drawn),-0.554
19,Cc1cc(C)n(CC2CN(Cc3nc(-c4ccco4)no3)CCO2)n1 (stereo not drawn),36.4
20,Cc1c[nH]c(CN(C)C(=O)[C@@]23CNC[C@@H]2CN(c2ncccn2)C3)n1,30
21,CC(CN1CCOCC1)OC(=O)c1ccccc1Cl (stereo not drawn),35.8
22,Cc1cncc(C(=O)N2C[C@@H]3CN(S(C)(=O)=O)CCO[C@@H]3C2)c1,-7.24
23,CC(=O)NCC(=O)N1CCN(CCN(C)C)c2ncccc2C1,6.79

row,SMILES,INHIBITION [%]
1,COc1ccc(C(=O)C2CCCN(c3cc(OC)ncn3)C2)c(C)c1 (stereo not drawn),91.8
2,O=C(NCC1CCCO1)c1cc(-c2cccnc2)c2cnccc2n1 (stereo not drawn),31.3
3,Cc1noc(CCCC(=O)N2CCCC2c2ccsc2)n1 (stereo not drawn),0.914
4,COCc1cncc2c1CCN(Cc1ccccn1)C2,-13.2
5,Nc1ccnc(CNc2cc(F)ccc2OCC2CCCO2)n1 (stereo not drawn),54.4
6,Cc1cccc(NC2CCN(C(=O)Nc3cc(F)cc(F)c3)CC2)n1,90
7,COC1CCCN(C(=O)NCCCF)C1 (stereo not drawn),55.5
8,CCn1cc(CN2CCN(CC(O)c3cc(C)ccc3C)CC2)c(C)n1 (stereo not drawn),43.6
9,CC(C)n1ccnc1Cn1ccc2ncccc2c1=O,-9.91
10,CCc1nc(C)c(C(=O)NCC2COc3cc(OC)ccc3C2)o1 (stereo not drawn),53.2
11,CNc1cc(N2CCCC2CNCc2csc(C)n2)ncn1 (stereo not drawn),29.425
12,COCC(=O)NC1CC2(CCN(CCO)CC2)c2ccccc21 (stereo not drawn),33.1
13,Cc1ccc2nc(CNCCCN3CCCC3)cc(O)c2c1,41.5
14,COc1ccc(Br)c(C(=O)NCC2CC2)c1,90.2
15,CCOc1cc(C(=O)N(C)C)ccc1NC(=O)c1ccsc1,-23
16,CC(C)CC(=O)N1CC(=O)c2sc(Nc3ccc(C#N)cc3)nc2C1,79.7
17,CN1CCN(C(=O)c2ccnc(N3CCOC(C(F)(F)F)C3)c2)CC1 (stereo not drawn),-14.1
18,O=C(O)c1cncc(Cc2cccc(F)c2)c1,-19.7
19,COCCCNC(=O)C(C)(C)N(C)C1CCCC1,72.1
20,CN(CC(=O)N1CCCC1c1ccccn1)Cc1ccccc1 (stereo not drawn),26.6
21,CCN(CC)S(=O)(=O)NCC1Cc2ccccc2O1 (stereo not drawn),7.65
22,Cn1cc(CN2CCCC3(CCN(C(=O)c4ccccn4)C3)C2)cn1 (stereo not drawn),11.3
23,O=C(O)CCN(Cc1ccc(F)c(F)c1)C(=O)C1CC1,40.1

row,SMILES,INHIBITION [%]
1,Cc1nccn1CCCC(=O)N1CCCN(c2cccnn2)CC1,10
2,CCNC(=O)C(C)NC(=O)Nc1ccccc1Cl (stereo not drawn),62.9
3,CCOCC1CN(Cc2cccs2)Cc2nn(C)cc21 (stereo not drawn),-2.72
4,Cc1cc(CN2CCc3nc(-c4ccncc4)nc(O)c3CC2)c(C)s1,83.3
5,Cn1cc(I)c(C(=O)NC2CCCC2)n1,-13.2
6,CC(C)Cn1cc2nc(N3CCC(O)CC3)[nH]cc-2c1=O,66.5
7,COc1cc(-c2nccn2C(C)CCn2cccn2)cc2c1OCO2 (stereo not drawn),51.3
8,COCc1nc2ncc3c(=O)n(-c4cccc(OC)c4)ccc3n2n1,16.1
9,O=C(NCc1cc[nH]n1)NC1CCCN(c2ncccn2)C1 (stereo not drawn),-0.79
10,COc1ccccc1CN1CCC2(CC1)CC(Oc1ccccn1)CO2 (stereo not drawn),14.2
11,COc1ccc(Oc2ncccc2C(N)=O)cc1CN1CCCC1,51.2
12,Cc1cc(CNC(=O)CN2CCCC(Cn3cncn3)C2)ccc1F (stereo not drawn),25.6
13,COc1cccc(C(=O)N2CCOC3(CCCN(C(C)=O)C3)C2)c1 (stereo not drawn),33.4
14,Cc1noc(C)c1-c1cccc(C2CCN(S(=O)(=O)N(C)C)CC2)n1,32.4
15,CC(NC(=O)NCc1c(F)cccc1Cl)(C(=O)O)c1ccco1 (stereo not drawn),14.1
16,Cn1cnnc1SCCCNC(=O)Nc1ncccn1,4.66
17,CC(C)(C)c1cc(=O)[nH]c(-c2ccccc2CN2CCCCCC2)n1,-7.65
18,Cc1ccc(=O)n(CC2(O)CCN(Cc3cnc(C)nc3)CC2)n1,15.9
19,CC(c1ccccn1)N(C)Cc1cccc(C(=O)Nc2nccn2C)c1 (stereo not drawn),9.57
20,CCCc1nc(N[C@H]2COC[C@@H]2N2CCCCC2)c2cnn(C)c2n1,-19.8
21,COCC(=O)N1CCCC1(C)c1nc(C)cc(O)n1 (stereo not drawn),-33.4
22,O=C(CCC1CCCN(S(=O)(=O)C2CC2)C1)Nc1ccc(Cl)cc1 (stereo not drawn),28
